Consider 14 molecules from PubChem BioAssay (Tox21).

Assay [1] in a line: qHTS assay to test for compound auto fluorescence at 535 nm (green) in HEK293 cells (AID 720680). Background: In qHTS, concentration-response curves come from the screen itself.
A short description of assay [2]: qHTS assay to test for compound auto fluorescence at 460 nm (blue) in HEK293 cell free culture (AID 720681). The method, boiled down: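 Blue fluorescence (Ex 405/Em 460 nm, triamterene-equivalent) was read immediately after pin transfer of compound or DMSO into medium (DMEM, 10% FBS) without cells.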
Assay [3] can be described thus: qHTS assay to test for compound auto fluorescence at 535 nm (green) in HEK293 cell free culture (AID 720682). Put shortly:
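Using fluorescein as calibrant, autofluorescence was quantified at 485/535 nm in cell-free DMEM containing 10% FBS after pintool addition of compound or vehicle.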

A short description of assay [4]: qHTS assay to test for compound auto fluorescence at 590 nm (red) in HEK293 cell free culture (AID 720683). The method, boiled down: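 Red-channel autofluorescence of compounds in culture medium (DMEM, 10% FBS), no cells, measured at 540/590 nm. Rose Bengal sodium is the reference fluorophore for equivalence.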
Assay [5] can be described thus: qHTS assay to test for compound auto fluorescence at 590 nm (red) in HepG2 cell free culture (AID 720684). The method, boiled down:
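No cells present: MEM + 10% FBS only. Compound pinned in, red label read (540/590 nm). Activity = fluorescence equivalent to Rose Bengal sodium.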

Assay [6] can be described thus: qHTS assay to test for compound auto fluorescence at 535 nm (green) in HepG2 cell free culture (AID 720686).
Assay [7] can be described thus: qHTS assay to test for compound auto fluorescence at 460 nm (blue) in HepG2 cells (AID 720687). The method, boiled down: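 Blue-channel autofluorescence (Ex/Em 405/460 nm, triamterene-equivalent) was measured after 1 hr compound exposure at 37 C, 5% CO2. Cells were HepG2, plated overnight at 37 C in MEM plus 10% FBS.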
The nature of assay [8]: qHTS assay to identify small molecule antagonists of the glucocorticoid receptor (GR) signaling pathway - cell viability counter screen (AID 720693). Further: nearly all actives have a fitted effect of over 55% in size.
Assay [9] can be described thus: qHTS assay for identifying genotoxic compounds that show differential cytotoxicity against isogenic chicken DT40 cell lines with known DNA damage response pathways - wild type cell line (AID 743012). Further: nearly all actives have a fitted effect of over 60% in size. Further: potency means the concentration at half of the fitted maximal effect. The method, boiled down:
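Viability of DNA repair-proficient chicken DT40 cells was assessed by CellTiter-Glo luminescence following 40 h compound exposure at 37 C/5% CO2.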

A short description of assay [10]: qHTS assay for identifying genotoxic compounds that show differential cytotoxicity against isogenic chicken DT40 cell lines with known DNA damage response pathways - Rev3 mutant cell line (AID 743014). Further: nearly all actives have a fitted effect of over 55% in size. Further: potency means the concentration at half of the fitted maximal effect.
Assay [11] can be described thus: qHTS assay for identifying genotoxic compounds that show differential cytotoxicity against isogenic chicken DT40 cell lines with known DNA damage response pathways - Rad54/Ku70 mutant cell line (AID 743015). Further: nearly all actives have a fitted effect of over 60% in size. Further: potency means the concentration at half of the fitted maximal effect.
A short description of assay [12]: qHTS assay to identify small molecule antagonists of the androgen receptor (AR) signaling pathway - cell viability counter screen (AID 743033; further: nearly all actives have a fitted effect of over 45% in size).
Assay [13] is described as follows: qHTS assay to identify small molecule antagonists of the androgen receptor (AR) signaling pathway using the MDA cell line - cell viability counter screen (AID 743041; further: nearly all actives have a fitted effect of over 45% in size). The method, boiled down: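 Using the breast carcinoma line MDA-kb2 AR-luc, test chemicals were co-incubated with R1881 for 16 h; CellTiter-Fluor reagent, added at 15.5 h, provided a fluorescence measure of live cells.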

Assay [14] deals with Glucocorticoid receptor (Homo sapiens) (UniProt P04150). Put plainly: qHTS assay to identify small molecule agonists of the glucocorticoid receptor (GR) signaling pathway (AID 720691; active means well fitted activation curve with a large enough effect in the signal ratio in the repeat runs, not every such curve was filed as active; inconclusive means weak or mixed curves, or effect the other way; inactive means no such curve, though single readings can be large or run the other way; the % refers to the signal ratio; further: potency means the concentration at half of the fitted maximal effect). The settings on record: GR-bla HeLa, beta-lactamase reporter ratio, 18 h; activation: at 62.4 µM (top of the series). The method, boiled down: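 Compounds in DMSO, alongside positive controls, were added to GR-bla HeLa reporter cells and incubated 18 h at 37 C; GRE-driven beta-lactamase was detected by fluorescence after 2 h with FRET substrate at room temperature.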
Sequence of Glucocorticoid receptor (Homo sapiens) (P04150 whole entry, looked up): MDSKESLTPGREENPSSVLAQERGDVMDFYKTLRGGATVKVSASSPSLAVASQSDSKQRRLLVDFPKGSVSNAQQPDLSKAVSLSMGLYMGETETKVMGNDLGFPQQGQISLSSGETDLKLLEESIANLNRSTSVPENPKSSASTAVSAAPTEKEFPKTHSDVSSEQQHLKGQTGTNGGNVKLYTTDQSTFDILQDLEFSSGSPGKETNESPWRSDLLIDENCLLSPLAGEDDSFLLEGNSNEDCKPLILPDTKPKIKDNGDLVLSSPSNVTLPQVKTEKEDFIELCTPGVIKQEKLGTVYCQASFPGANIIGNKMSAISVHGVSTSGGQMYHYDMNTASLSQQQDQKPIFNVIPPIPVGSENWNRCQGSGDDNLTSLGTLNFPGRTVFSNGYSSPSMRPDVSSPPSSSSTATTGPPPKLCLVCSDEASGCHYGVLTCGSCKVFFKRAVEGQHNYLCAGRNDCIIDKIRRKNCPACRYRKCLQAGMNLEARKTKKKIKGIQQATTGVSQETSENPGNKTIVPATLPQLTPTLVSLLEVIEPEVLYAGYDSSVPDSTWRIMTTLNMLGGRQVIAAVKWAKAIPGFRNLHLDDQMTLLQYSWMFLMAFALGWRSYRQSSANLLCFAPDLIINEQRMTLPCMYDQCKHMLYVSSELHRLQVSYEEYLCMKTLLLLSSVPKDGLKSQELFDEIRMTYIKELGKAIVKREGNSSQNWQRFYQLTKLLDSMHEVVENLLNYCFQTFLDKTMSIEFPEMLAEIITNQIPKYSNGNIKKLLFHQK

For assay [15] the target is unchanged. Put plainly: qHTS assay to identify small molecule antagonists of the glucocorticoid receptor (GR) signaling pathway (AID 720692; active means well fitted inhibition curve with a large enough effect in the signal ratio in the repeat runs, not every such curve was filed as active; inconclusive means weak or mixed curves, or effect the other way; inactive means no such curve, though single readings can be large or run the other way; the % refers to the signal ratio). Put shortly:
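In a 1536-well cell format, compounds were added 4 h after seeding GR-bla HeLa cells, together with dexamethasone at 5 nM final; reporter activity was measured by FRET-substrate fluorescence following 18 h at 37 C.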

The target of assay [16] is Androgen receptor (Homo sapiens) (UniProt P10275). Put plainly: qHTS assay to identify small molecule antagonists of the androgen receptor (AR) signaling pathway (AID 743035; active means well fitted inhibition curve with a large enough effect in the signal ratio in the repeat runs, not every such curve was filed as active; inconclusive means weak or mixed curves, or effect the other way; inactive means no such curve, though single readings can be large or run the other way; the % refers to the signal ratio). The method, boiled down:
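Reporter HEK293 cells were exposed to compounds and R1881 overnight (16 h, 37C); beta-lactamase activity was then quantified by FRET fluorescence.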

Assay [17] has the same target. Put plainly: qHTS assay to identify small molecule agonists of the androgen receptor (AR) signaling pathway (AID 743036; active means well fitted activation curve with a large enough effect in the signal ratio in the repeat runs, with a control signal flat, not every such curve was filed as active; inconclusive means weak or mixed curves, or effect the other way; inactive means no such curve, though single readings can be large or run the other way; the % refers to the signal ratio). The method, boiled down: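 In this Tox21 qHTS, 2,000 HEK293 AR-bla cells per well were incubated with compounds for 16 h at 37C and 5% CO2. Fluorescence intensity was recorded 2 h after adding LiveBLAzer B/G FRET substrate at room temperature.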

The target is the same in assay [18]. The assay is described as follows: qHTS assay to identify small molecule agonists of the androgen receptor (AR) signaling pathway using the MDA cell line (AID 743040; further: nearly all actives have a fitted effect of over 20% in size). The method, boiled down: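 Stable MMTV-luciferase reporter in MDA-kb2 cells; note the promoter carries GR as well as AR response elements. 16 h compound treatment, 37C, 0% CO2; ONE-Glo luminescence endpoint.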

Assay [19] shares this target. Put plainly: qHTS assay to identify small molecule antagonists of the androgen receptor (AR) signaling pathway using the MDA cell line (AID 743042; further: nearly all actives have a fitted effect of over 55% in size). The method, boiled down:
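Antagonist mode: compounds plus R1881 agonist added to MDA-kb2 AR-luc cells, incubated 16 h at 37C. Luciferase reporter luminescence quantified, with multiplexed CellTiter-Fluor readout for cell viability.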

Assay [20] is described as follows: qHTS assay to test for compound auto fluorescence at 460 nm (blue) in HepG2 cell free culture (AID 720685). Put shortly: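 Cell-free plates of MEM plus 10% FBS received 23 nL compound or DMSO vehicle; blue-channel (405/460 nm) intensity scored against triamterene as reference fluorophore.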

SMILES strings stand for the structures. The source made the active and inactive calls. Unless noted, the call rests on the fitted dose curve; in most records, active means well fitted curve in the direction sought with a large enough effect in the repeat runs; inconclusive means weak or mixed curves; inactive means no such curve, though single readings can be large; an effect the other way counts as inactive or inconclusive.

Sequence of Androgen receptor (Homo sapiens) (P10275 whole entry, looked up): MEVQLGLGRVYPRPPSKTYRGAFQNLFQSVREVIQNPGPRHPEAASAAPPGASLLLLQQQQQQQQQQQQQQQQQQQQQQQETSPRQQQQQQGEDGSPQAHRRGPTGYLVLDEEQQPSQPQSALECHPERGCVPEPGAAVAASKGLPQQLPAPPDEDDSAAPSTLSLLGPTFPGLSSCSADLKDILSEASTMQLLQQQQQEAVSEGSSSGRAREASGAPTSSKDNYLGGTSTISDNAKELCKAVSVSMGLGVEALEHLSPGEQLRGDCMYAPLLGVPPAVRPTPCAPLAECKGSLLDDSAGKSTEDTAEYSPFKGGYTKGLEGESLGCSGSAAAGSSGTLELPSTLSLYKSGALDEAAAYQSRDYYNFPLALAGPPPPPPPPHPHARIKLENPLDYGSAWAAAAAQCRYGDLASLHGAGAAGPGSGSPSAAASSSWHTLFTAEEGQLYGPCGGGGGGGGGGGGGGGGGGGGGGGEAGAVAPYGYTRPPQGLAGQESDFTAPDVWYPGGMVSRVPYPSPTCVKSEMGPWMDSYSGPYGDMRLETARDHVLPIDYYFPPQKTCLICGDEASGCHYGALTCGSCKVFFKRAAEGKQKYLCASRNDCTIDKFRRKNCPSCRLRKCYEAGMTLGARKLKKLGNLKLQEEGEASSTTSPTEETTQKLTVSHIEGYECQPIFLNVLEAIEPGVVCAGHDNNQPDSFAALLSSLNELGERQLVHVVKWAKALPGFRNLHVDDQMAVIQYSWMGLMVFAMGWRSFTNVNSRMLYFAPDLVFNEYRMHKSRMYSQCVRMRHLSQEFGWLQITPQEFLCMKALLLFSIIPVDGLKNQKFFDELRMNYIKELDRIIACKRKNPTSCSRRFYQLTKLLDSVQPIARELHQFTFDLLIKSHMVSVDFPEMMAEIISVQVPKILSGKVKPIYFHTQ

On to `C[C@]12CC[C@@H]3c4ccc(O)cc4CC[C@H]3[C@@H]1CC[C@@H]2OP(=O)(O)O`, for which the Potency result in assay [1], in [2], in assay [3], in [4], in [5] and in [6] was “inactive” throughout. The Potency entry in assay [8], in assay [9], in assay [10], in [11], in [12] and in assay [13] was “inactive” each time. Besides, the molecule was called inactive in [7].

For the molecule `OCCO[C@@H]1[C@@H](O)[C@H](O)[C@@H](CO)O[C@@H]1O`, the Potency result in assay [1], in assay [2], in [3], in assay [4], in assay [5] and in [6] was “inactive” each time. Moreover, the Potency entry in assay [8], in assay [9], in assay [10], in [11], in [12] and in assay [13] was “inactive” in each case. Moreover, the result in assay [7] was inactive. For the same molecule, in [14], the Potency is 13.4 µM [inconclusive] (active).

With `OCC(O)COc1ccc(Cl)cc1` (stereo unspecified), the Potency entry in assay [1], in assay [2], in [3], in [4], in assay [5] and in assay [6] was “inactive” each time. The Potency entry in assay [14], in assay [15], in assay [8], in assay [9], in [11] and in [12] was “inactive” throughout. Moreover, the Potency result in assay [16], in assay [17], in assay [18], in [13] and in assay [19] was “inactive” in each case.

As to `C/C=C(/CC[C@@H](C)[C@H]1CC[C@H]2C3=CC[C@H]4[C@H](C)[C@@H](O)CC[C@]4(C)[C@H]3CC[C@]12C)C(C)C`, the Potency result in [1], in assay [2], in assay [3], in assay [4], in assay [5] and in assay [8] was “inactive” throughout. Further, the Potency result in assay [9], in [10], in [11], in [12] and in [13] was “inactive” each time. In addition, the outcome in assay [20] and in [7] was inactive.

Take `OC[C@H]1O[C@@H](n2cnc3c2NC=NC[C@H]3O)C[C@@H]1O`: the Potency entry in [1], in assay [2], in assay [3], in assay [4], in assay [5] and in [14] was “inactive” throughout. Further, the Potency entry in assay [15], in assay [8], in [9], in assay [10], in [11] and in assay [12] was “inactive” each time. The Potency result in assay [13] was “inactive”. The outcome in assay [7] was inactive.

Turning to `CCN(CC)CCOC(=O)c1cccnc1`, the Potency entry in assay [1], in assay [2], in assay [3], in assay [4], in assay [5] and in assay [6] was “inactive” throughout. The Potency result in assay [14], in assay [8], in [11], in assay [12] and in assay [13] was “inactive” in each case. Further, the result in [7] was inactive.

As to `CS(=O)(=O)OCCCNCCCOS(C)(=O)=O`, the Potency result in assay [1], in assay [2], in [3], in [4], in [5] and in assay [6] was “inactive” in each case. Besides, the Potency result in [14], in assay [15], in assay [8], in assay [9], in assay [11] and in [12] was “inactive” throughout. Also, in assay [13], the Potency result is “inactive”. For the same molecule, the molecule was called inactive in assay [7].

In the case of `O=P(O)(O)OC[C@H]1O[C@](O)(COP(=O)(O)O)[C@@H](O)[C@@H]1O`, the Potency entry in assay [1], in assay [2], in assay [3], in [4], in assay [5] and in assay [6] was “inactive” in each case. The Potency entry in [8], in [9], in assay [10], in [11] and in assay [12] was “inactive” in each case. For the same molecule, in assay [7], the molecule was called inactive.

As to `NC(Cc1ccccc1)C(=O)O` (stereo unspecified), the Potency entry in [1], in assay [2], in assay [3], in assay [4], in assay [5] and in assay [6] was “inactive” each time. For the same molecule, the Potency entry in assay [8], in [9], in assay [10], in assay [11] and in [13] was “inactive” throughout.

Regarding `COc1cc2c(cc1OC)[C@@H](c1ccccc1)CN(C)CC2`, the Potency result in assay [1], in assay [3], in [4], in assay [5], in assay [6] and in assay [14] was “inactive” each time. Further, the Potency result in assay [15], in assay [8], in [10], in assay [11], in [12] and in [16] was “inactive” in each case. Besides, the Potency entry in assay [17], in assay [18], in assay [13] and in [19] was “inactive” each time. Besides, the call in assay [20] and in assay [7] was inactive. Also, the Potency in [9] is 23.7 µM (active).

For `CN1CCC(CN2c3ccccc3Sc3ccccc32)C1` (stereo unspecified), the Potency result in [1], in assay [2], in assay [3], in [5], in [6] and in assay [8] was “inactive” in each case. Further, the Potency result in assay [12], in assay [17], in assay [18] and in assay [13] was “inactive” each time. Moreover, the molecule was classed as inactive in assay [20] and in assay [7]. The figures for the Potency in assay [9], in assay [10] and in assay [11] were 5.96 µM (active), 4.22 µM (active) and 5.96 µM (active), respectively.

With `CC(C)(C)CC(C)(C)c1cc(Cc2cc(C(C)(C)CC(C)(C)C)cc(-n3nc4ccccc4n3)c2O)c(O)c(-n2nc3ccccc3n2)c1`, the Potency result in assay [1], in [2], in [3], in [5], in assay [6] and in assay [8] was “inactive” throughout. Moreover, the Potency result in assay [9], in [10], in assay [11], in assay [12] and in [13] was “inactive” each time. Besides, the outcome in assay [7] was inactive.

With `CC(O)CN(C)C` (stereo unspecified), the Potency entry in assay [1], in assay [2], in assay [3], in assay [5], in [8] and in [9] was “inactive” in each case. In addition, the Potency result in assay [10], in [11], in assay [12] and in [13] was “inactive” throughout. Also, the call in assay [20] and in assay [7] was inactive.

On to `O=P(O)(O)OC(Cn1cncn1)(Cn1cncn1)c1ccc(F)cc1F`, for which the Potency entry in assay [1], in assay [2], in assay [3], in [5], in assay [6] and in assay [14] was “inactive” each time. Further, the Potency entry in [15], in [8], in assay [9], in [10], in [11] and in assay [12] was “inactive” throughout. For the same molecule, the Potency entry in assay [16], in assay [18], in assay [13] and in assay [19] was “inactive” each time. For the same molecule, the result in [20] and in assay [7] was inactive.
